# PubChem BioAssay
# Unmarked numbers belong to inactive results. No rule for the calls is given here.
# Biological target: Pantothenate synthetase (Mycobacterium tuberculosis (strain ATCC 25618 / H37Rv)) (UniProt P9WIL5)
# Test: Coupled enzyme confirmation of inhibitors against recombinant Mtb PanC (AID 375);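 also: 0% = full reaction with vehicle and 100% = no enzyme background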
# Conditions: coupled enzyme assay; at 10 µM, stronger effect = higher value
# Chain of Pantothenate synthetase (Mycobacterium tuberculosis (strain ATCC 25618 / H37Rv)) (P9WIL5 whole entry, looked up): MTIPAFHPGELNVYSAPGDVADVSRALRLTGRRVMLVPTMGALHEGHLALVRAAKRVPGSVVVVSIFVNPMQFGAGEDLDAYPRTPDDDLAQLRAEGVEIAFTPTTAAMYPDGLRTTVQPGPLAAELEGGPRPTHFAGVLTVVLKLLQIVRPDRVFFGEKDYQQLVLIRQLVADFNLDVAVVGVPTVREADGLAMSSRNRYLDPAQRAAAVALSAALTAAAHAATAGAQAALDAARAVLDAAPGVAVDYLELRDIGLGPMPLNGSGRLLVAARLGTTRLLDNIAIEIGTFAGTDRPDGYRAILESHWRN
row,SMILES,inhibition
1,CCOC(=O)c1c(C)oc2ccc(O)c(CN(C)C)c12,0%
2,Clc1cc2c(c(Cn3cnc4ccccc43)c1)OCOC2,0%
3,O=C(C1CC2CCC1C2)N1CCN(Cc2ccc3c(c2)OCO3)CC1 (stereo not given),8%
4,O=C(NCCC1=CCCCC1)N[C@@H](Cc1ccccc1)C(=O)O,6%
5,CCOC(=O)c1ccc(NC(=O)c2ccc(NS(C)(=O)=O)cc2)cc1,0%
6,O=C(OCC#CCSc1nc2ccccc2s1)c1ccco1,3%
7,O=C(COc1ccc(Cl)cc1)Nc1ncccn1,9%
8,COc1cc(C2c3c(oc4c(C)cc(C)cc4c3=O)C(=O)N2Cc2cccnc2)cc(OC)c1OC (stereo not given),2%
9,Cc1cc(=O)n(-c2ccc3ccccc3n2)[nH]1,6%
10,COc1ccccc1CC(=O)NCc1ccc2c(c1)OCO2,0%
11,O=C(CCn1c(=O)oc2ccccc21)N1CCCCCC1,0%
12,CCOC(=O)CCC(=O)O[C@H]1[C@H](O[C@@H]2[C@@H](C)[C@H](O[C@H]3C[C@@](C)(OC)[C@@H](O)[C@H](C)O3)[C@@H](C)C(=O)O[C@H](CC)[C@@](C)(O)[C@H](O)[C@@H](C)C(=O)[C@H](C)C[C@@]2(C)O)O[C@H](C)C[C@@H]1N(C)C,0%
13,Nc1nc(F)nc2c1ncn2[C@@H]1O[C@H](CO)[C@@H](O)[C@@H]1O,0%
14,CC(=O)C1=C(O)C(=O)N(C2CCCCC2)C1c1ccccc1 (stereo not given),0%
15,CCN(C(=O)COC(=O)c1cc(C)n(-c2ccc(F)cc2)c1C)C1CCS(=O)(=O)C1 (stereo not given),1%
16,Cn1c2c(c(=O)n(C)c1=O)C(NC(=O)C(C)(C)C)(C(F)(F)F)C(=O)N2 (stereo not given),0%
17,CCOc1ccccc1-c1nc(-c2ccc(C)nc2OC)no1,3%
18,COc1cccc(NC(=O)N2CCC(N3CCCCC3)CC2)c1,0%
19,C/C=C/COC(=O)c1[nH]c2c(c1C)C(=O)CC(c1ccc(N(C)C)cc1)C2 (stereo not given),1%
20,Nn1c(SCC(=O)NC2CCCCC2)nnc1-c1ccc(Cl)cc1,2%

row,SMILES,inhibition
1,Cn1c(=O)c2c(nc(NCCCO)n2Cc2cccc(Br)c2)n(C)c1=O,3%
2,Cn1c(SCC(=O)N2CCOCC2)nnc1-c1cccc(NC(=O)c2ccccc2F)c1,0%
3,CS(=O)(=O)Nc1ccc(C(=O)NCCc2ccccc2)cc1,0%
4,COC(=O)c1cc(Br)c(=O)n(CCC2=CCCCC2)c1,0%
5,CC(C)COC(=O)NCC12C=CC(O1)C1C(=O)N(c3ccc(Cl)cc3)C(=O)C12 (stereo not given),0%
6,O=C(O)CC1=C(O)C(=O)N(c2ccccc2)C1c1ccccc1 (stereo not given),0%
7,COc1ccccc1C1c2c(oc3ccc(Cl)cc3c2=O)C(=O)N1c1cc(C)on1 (stereo not given),0%
8,CCOC(=O)c1ccc(NC(=O)Nc2ccn(C)n2)cc1,0%
9,CCN(CC)C(=O)c1sc(NC(=O)c2ccco2)c(C#N)c1C,15%
10,Cc1cc(C)n2cc(CSc3nnnn3-c3ccc(Cl)cc3)nc2n1,0%
11,CCOC(=O)N1CCC(NC(=O)C2CCCN(C(=O)c3cc4sccc4n3C)C2)CC1 (stereo not given),0%
12,CC(C)(S)[C@@H](N)C(=O)O,4%
13,Cc1ccc(-c2cc3nc4c(c(=O)n3[nH]2)CCCC4)cc1,6%
14,NC(=O)NC(c1ccccc1)c1ccccc1F (stereo not given),3%
15,CSc1nc2ccc(S(=O)(=O)N3CCOCC3)cc2s1,4%
16,COc1ccc(C(=O)N(CCN2CCOCC2)CC(=O)NC2CCCC2)cc1OC,1%
17,CC(C(=O)N1CCOCC1)N1c2cccc3cccc(c23)S1(=O)=O (stereo not given),8%
18,O=C(c1ccc(Cl)cc1)N(Cc1cccs1)C1CCS(=O)(=O)C1 (stereo not given),0%
19,CCOc1cc(C2Nc3ccccc3C(=O)N2c2ccccc2OC)ccc1O (stereo not given),0%
20,Cc1cccc(N2C(=O)CC(N3CCN(c4cccc(C(F)(F)F)c4)CC3)C2=O)c1 (stereo not given),1%
